# Screening results: PubChem BioAssay, National Center for Advancing Translational Sciences (NCATS)
# Shown is part of a subset that was picked to be rich in hits.
# CHX counter – counter-screen for Shiga toxin inhibitors: cycloheximide protein synthesis inhibition; AID 2314; actives 12% (n = 300,000); cell reporter, cycloheximide protein synthesis inhibition counterscreen; max response, %; in the data active means max response mostly above about 13%, no sharp cut-off; inactive means mostly below about 14%; further: read at 38.3 µM for the half of the compounds with a filed dose; 0% is about no effect
# Vaccinia Venus – vaccinia inhibition (Venus reporter) | actives 0.46% (n = 330,000) | Vaccinia virus Venus reporter expression, fluorescence | Potency, µM (doses to about 36.5 µM), without a hit: top-dose activity change, negative = inhibition, actives largely listed as inhibitors; calls by dose curve; tested in A549 cells; further: potency means the concentration at half of the fitted maximal effect; on the % scale 0 is the no-effect control and ±100 the full control effect; nearly all actives have a fitted effect of over 30% in size
# Shiga inhibitor – blocks Shiga toxin action in Vero cells | actives 9.2% (n = 290,000) | inhibition, % at 38.7 µM | AID 2315 | Vero cells, Shiga toxin protein synthesis inhibition reporter; in the data active means inhibition mostly above about 28%, no sharp cut-off; inactive means mostly below about 43%; further: 0% is about no effect
# Lassa entry inh – blocks Lassa virus binding to or entry into cells; Lassa virus pseudotype entry inhibition, cell reporter; Potency, µM (titrated, usually from 37.9 µM), inactives show at the top dose activity change, negative = inhibition, actives largely listed as inhibitors; actives 1.2% (n = 300,000); AID 540256; calls by dose curve; tested in HEK293 cells; further: potency means the concentration at half of the fitted maximal effect; on the % scale 0 is the no-effect control and ±100 the full control effect; nearly all actives have a fitted effect of over 50% in size
# MARV entry inh – inhibitors of Marburg virus binding or cell entry | Marburg virus pseudotyped entry inhibition, cell reporter | Potency, µM (highest dose often 37.8 µM), for inactives: at the highest dose activity change, negative = inhibition, hits mostly inhibitors | actives 1.8% (n = 300,000) | AID 540276; calls by dose curve; tested in HEK293 cells; further: potency means the concentration at half of the fitted maximal effect; on the % scale 0 is the no-effect control and ±100 the full control effect
# VACV mCherry inh – vaccinia inhibition (mCherry reporter); actives 0.63% (n = 310,000); AID 720579; Vaccinia virus mCherry reporter infection, fluorescence; Potency, µM (series often up to 36.5 µM), without a hit: at the highest dose activity change, negative = inhibition, usual class: inhibitors; calls by dose curve; tested in A549 cells; further: potency means the concentration at half of the fitted maximal effect; on the % scale 0 is the no-effect control and ±100 the full control effect; nearly all actives have a fitted effect of over 35% in size
# Starred values were filed as active, the others as inactive; i = inactive; ? = inconclusive; nt = not tested or not shown; [ ] = remark or other dose.
SMILES,CHX counter,Vaccinia Venus,Shiga inhibitor,Lassa entry inh,MARV entry inh,VACV mCherry inh
Cc1cc(C(=O)N/N=C/c2ccc(OC(=O)c3ccccc3Br)cc2)n[nH]1,11,-5%,29,-11%,?,-18%
CC(C)(C)C(=O)Nc1ccc(C(=O)Nc2cccnc2)cc1,43*,nt,52,?,-2%,nt
FC(F)(F)c1ccccc1N/N=C/c1cccnc1,22,-4%,27,?,-13%[46.1 µM],?
O=C(NC1CCN(C(=O)Nc2ccccc2Cl)CC1)c1ccco1,-5,-10%,19,0%,14%[46.1 µM],-3%
CCn1c(NCc2ccc3c(c2)OCO3)nc2ccccc21,22*,?,73,19%,?,-5%
CC1(C)CC2CC(C)(CN2S(=O)(=O)c2ccc(C(=O)Nc3cccc(S(=O)(=O)N4CCOCC4)c3)cc2)C1 (stereo not given),3,nt,-7,?,5.2µM*,nt
CC1=CC2CC1C1C(=O)N(c3ccc(S(=O)(=O)Nc4nc(C)cc(C)n4)cc3)C(=O)C21 (stereo not given),-2,6%,-11,13%,?,-9%
C#CCSc1nnnn1-c1cccc(Cl)c1,-1,-24%,-9,?,3.2µM*,-11%
CCc1nnc(NC(=O)CCC(=O)Nc2ccccc2)s1,-2,0%,2,-2%,25%[46.1 µM],-10%
COc1ccc(CN2CCc3nnc(CCc4ccccc4)n3CC2)c(OC)c1C,nt,-2%,nt,nt,nt,-6%
Cc1ccc2nc(-c3ccc(O)c(O)c3)cn2c1,-8,-13%,nt,?,?,-4%
COc1ccc(OCC(=O)N/N=C/c2ccc(N(C)C)cc2)cc1,26*,-10%,28,?,?,i
COC(=O)c1ccc(NC(=O)Nc2ccccc2C)cc1,23*,-16%,73*,22%,?,i
CN1C(=O)c2[nH]nc(-c3ccc(F)cc3)c2C1c1cccc(O)c1 (stereo not given),nt,-11%,nt,25%[46.1 µM],12%[46.1 µM],-12%
COc1cccc2c(=O)c(SC(F)(F)C(F)C(F)(F)F)c(C)[nH]c12 (stereo not given),33,nt,52*,4%,-9%,nt
COc1cccc(NC(=O)COc2ccc3c(c2)CCC3)c1,23*,nt,38*,nt,nt,nt
Cc1c(C(=O)N2CCOCC2)c(S(=O)(=O)Nc2ccc(OC(F)(F)F)cc2)c(C)n1C,4,nt,-7,nt,nt,nt
C/C(=N\NC(=O)c1nn(C)c(C)c1Br)c1cccc(NC(=O)c2ccoc2C)c1,46*,-7%,24*,11%,-39%,i
COc1ccc(-n2nnnc2SCC(=O)Nc2ccccc2N2CCOCC2)cc1OC,11,nt,18,nt,nt,nt
CCCCc1ccc(/C(C)=N/NC(=O)C2CCCC2)cc1,8,-15%,-3,20%[46.1 µM],3%[46.1 µM],?
CCN(CC)CCn1c(NC(=O)c2ccc(Cl)cc2)nc2ccccc21,19*,-14%,20,?,?,i
CCCc1cc(C(=O)Nc2cccnc2)no1,72*,2%,89*,nt,nt,6%
Clc1ccc(CNc2ccccn2)cc1,31*,0%,55*,5%[46.1 µM],?,4%
CCN1C[C@@H]2[C@@H]3C(=O)N(C)C(=O)[C@@H]3[C@](Cc3ccccc3)(C1=O)N2C(=O)c1ccc(F)cc1,nt,-6%,nt,nt,nt,i
COc1ccc(/C(C)=N/Nc2nc(C)cc(-c3ccccc3)n2)cc1,nt,-29%,nt,?,2.5µM*,?
SMILES,CHX counter,Vaccinia Venus,Shiga inhibitor,Lassa entry inh,MARV entry inh,VACV mCherry inh
CCC(C)NCCCOc1ccc(Cl)cc1C(C)(C)C (stereo not given),-3,-14%,-6,8%,?,i
CCN(CCCNC(=O)c1ccc(Sc2ccc(Cl)cc2)c(NC(C)=O)c1)c1ccccc1,nt,-6%,nt,-11%[46.1 µM],nt,-17%
Cc1cc(N(CCCl)CCCl)ccc1C=NNC(=O)c1cccnc1,nt,-29%,nt,?,?,-2%
CC(C)NC(=S)N/N=C/c1ccc2c(c1)OCCO2,49*,-21%,53*,2%,?,-20%
CCN1CCN(c2oc(-c3ccccc3)nc2S(=O)(=O)c2ccc(C)cc2)CC1,nt,-17%,nt,?,?,-2%
CCOC(=O)Cc1cc(=O)n2[nH]c(-c3ccccc3)cc2n1,-2,-14%,-3,1%,1%,-22%
COc1ccc2cc(-c3nc4ccc(C(=O)O)cc4[nH]3)c(=O)oc2c1,nt,-11%,nt,10µM*,nt,-15%
O=C1C=CC2C(c3ccc4c(c3)OCO4)CC1N2Cc1ccccc1 (stereo not given),-3,-3%,22,8%,3%,-10%
COc1cccc(-n2c(SCc3ccccc3C)nc3c([nH]c4ccccc43)c2=O)c1,nt,-8%,nt,-22%[46.1 µM],nt,-5%
Cn1c(SCC(N)=O)nnc1-c1ccccc1,-5,-4%,-14,12%,26%,i
Cc1ccccc1C(=O)OCc1nnc(-c2ccc(Cl)cc2)o1,25*,5%,45*,16%[46.1 µM],?,-2%
C(=N\NCc1ccccc1)/c1ccc2ncccc2c1,38*,nt,79*,nt,nt,nt
CCOC(=O)c1cc(-c2ccc(OC)cc2)n(CCC(=O)NCCc2ccccc2)c1C,nt,-13%,nt,-14%[46.1 µM],nt,-5%
O=C(N/N=C/c1cccc([N+](=O)[O-])c1)c1cccs1,26*,-5%,34,4%,26%,-10%
O=S(=O)(c1ccc(OCC(O)CNC23CC4CC(CC(C4)C2)C3)c(Cl)c1)N1CCOCC1 (stereo not given),1,-26%,-2,-3%[46.1 µM],2µM*,-7%
NS(=O)(=O)c1cccc(NC(=O)c2ccc3nc[nH]c3c2)c1,-2,0%,-4,10%,2%,-15%
CCOC(=O)c1c(C)nc(-c2ccccc2)nc1NC(=O)CC,24*,-10%,70*,1%,?,nt
O=C(N/N=C/c1c(O)n(CCc2ccc(F)cc2)c(=O)[nH]c1=O)c1ccncc1,15,-6%,-1,2%,?,1%
C/C(=N\NC(=S)Nc1ccc(F)cc1)C1CC1,29*,0%,21,0%,19%,i
COC(=O)N/N=C/c1cccnc1,-4,-7%,-7,2%,9%,-15%
CN(Cc1cccs1)C(=O)Cc1csc(-c2ccccc2)n1,47*,nt,69*,nt,nt,nt
CCC(=O)c1ccc(N2CCCCCC2)c(F)c1,35*,-23%,54*,?,17%,nt
Cn1c2ccccc2c2ncn(CCCN3CCOCC3)c(=O)c21,7,-6%,43,24%,3%,-18%
COc1cc(C)ccc1OCc1cc(C(=O)NCc2ccncc2)no1,59*,-22%,107*,-4%,?,-8%
COc1ccc(C(=O)OCC(=O)NC2CC2)cc1S(=O)(=O)Nc1ccc(C)cc1,nt,-7%,nt,1%,4%,-15%
O=C(CCl)N1N=C(c2ccco2)CC1c1cccs1 (stereo not given),1,?,-6,-27%,?,8.9µM*
O=C(Nc1ccccc1C(F)(F)F)N1CC=C(c2c[nH]c3ccccc23)CC1,nt,-9%,nt,6%[46.1 µM],nt,-26%
Cc1cccc2cc(CN(Cc3ccccc3)C(=S)NCCCN(C)C)c(=O)[nH]c12,-3,-7%,-6,-27%[46.1 µM],4µM*,i
COCCN(C(=O)CCC(=O)Nc1cc(C)on1)C(C(=O)NC1CCCC1)c1ccccc1C (stereo not given),-2,-3%,-2,23%[46.1 µM],18%[46.1 µM],-11%
